# Reference: PubChem BioAssay AID1159580 (chemical genetic matrix, 2015)
# Among all 5,500 compounds or so, about 2,000 (36%) were called active. Not shown: some 18% with an inconclusive outcome. This is one part of the list. A number with no mark means an inactive call. Rule as the data show it: active = normalized growth mostly below about 0.91 (no sharp cut-off); inconclusive = no clear call, values can overlap the other calls; inactive = mostly above about 0.92.
# Test: chemical genetic growth profiling, strain panel (AID 1159580);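 also: tested at 20 µM; growth read once vehicle control cultures reached saturation at 30 °C; 1 = growth at the plate median or of vehicle wells; lower values mean less growth of the strain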
# Details: S. cerevisiae deletion strains, growth OD
# [1] = locus YAR019C, strain CDC15, hits give low values
# [2] = locus YBL105C, strain PKC1, hits give low values
# [3] = locus YBR135W, strain CKS1, hits give low values
# [4] = locus YBR136W, strain MEC1, hits give low values
# [5] = locus YBR160W, strain CDC28, hits give low values
# [6] = locus YDL017W, strain CDC7, hits give low values
# [7] = locus YDL028C, strain MPS1, hits give low values
# [8] = locus YDL101C, strain DUN1, hits give low values
# [9] = locus YDL108W, strain KIN28, hits give low values
# [10] = locus YDL132W, strain cdc53, hits give low values
# [11] = locus YDL214C, strain PRR2, hits give low values
# [12] = locus YDR052C, strain DBF4, hits give low values
# [13] = locus YDR054C, strain cdc34, hits give low values
# [14] = locus YDR226W, strain ADK1, hits give low values
# [15] = locus YDR477W, strain SNF1, hits give low values
# [16] = locus YER123W, strain YCK3, hits give low values
# [17] = locus YER133W, strain GLC7, hits give low values
# [18] = locus YFL009W, strain cdc4, hits give low values
# [19] = locus YFL029C, strain CAK1, hits give low values
# [20] = locus YFR003C, strain YPI1, hits give low values
# [21] = locus YFR019W, strain FAB1, hits give low values
# [22] = locus YFR028C, strain CDC14, hits give low values
# [23] = locus YGR040W, strain KSS1, hits give low values
# [24] = locus YGR052W, strain FMP48, hits give low values
# [25] = locus YGR092W, strain DBF2, hits give low values
# [26] = locus YHR030C, strain SLT2, hits give low values
# [27] = locus YHR079C, strain IRE1, hits give low values
# [28] = locus YHR082C, strain KSP1, hits give low values
# [29] = locus YHR205W, strain SCH9, hits give low values
# [30] = locus YIL147C, strain SLN1, hits give low values
# [31] = locus YJL095W, strain BCK1, hits give low values
# [32] = locus YJL128C, strain PBS2, hits give low values
# [33] = locus YJL157C, strain FAR1, hits give low values
# [34] = locus YJR016C, strain ILV3, hits give low values
# [35] = locus YJR066W, strain TOR1 (second series), hits give low values
# [36] = locus YJR066W, strain TOR1, hits give low values
# [37] = locus YKL048C, strain ELM1, hits give low values
# [38] = locus YKL067W, strain YNK1, hits give low values
# [39] = locus YKL101W, strain HSL1, hits give low values
# [40] = locus YKL193C, strain SDS22, hits give low values
# [41] = locus YKL203C, strain TOR2, hits give low values
# [42] = locus YLR113W, strain HOG1, hits give low values
# [43] = locus YLR133W, strain CKI1, hits give low values
# [44] = locus YLR403W, strain SFP1, hits give low values
# [45] = locus YML070W, strain DAK1, hits give low values
# [46] = locus YMR001C, strain CDC5, hits give low values
# [47] = locus YMR205C, strain PFK2 (second series), hits give low values
# [48] = locus YMR277W, strain FCP1, hits give low values
# [49] = locus YNL006W, strain LST8, hits give low values
# [50] = locus YNL020C, strain ARK1, hits give low values
# [51] = locus YNL161W, strain CBK1, hits give low values
# [52] = locus YNL183C, strain NPR1, hits give low values
# [53] = locus YNL207W, strain RIO2, hits give low values
# [54] = locus YNL222W, strain SSU72, hits give low values
# [55] = locus YNL307C, strain MCK1 (second series), hits give low values
# [56] = locus YOL078W, strain AVO1, hits give low values
# [57] = locus YOL136C, strain PFK27, hits give low values
# [58] = locus YOR061W, strain CKA2, hits give low values
# [59] = locus YOR119C, strain RIO1, hits give low values
# [60] = locus YOR231W, strain MKK1, hits give low values
# [61] = locus YOR329C, strain SCD5, hits give low values
# [62] = locus YPL031C, strain PHO85, hits give low values
# [63] = locus YPL153C, strain RAD53, hits give low values
# [64] = locus YPL204W, strain HRR25, hits give low values
# [65] = locus YPL209C, strain IPL1, hits give low values
# [66] = locus YPL256C, strain CLN2, hits give low values
# [67] = locus YPR025C, strain CCL1, hits give low values
# [68] = locus YPR106W, strain ISR1, hits give low values
# [69] = locus YPR111W, strain DBF20, hits give low values
# [70] = strain NNK1, hits give low values
# [71] = strain TSCII, hits give low values
# [72] = locus YAL040C, strain CLN3, hits give low values
# [73] = locus YCL061C, strain MRC1 (second series), hits give low values
# [74] = locus YDR150W, strain NUM1, hits give low values
# [75] = locus YDR363W, strain ESC2, hits give low values
# [76] = locus YER002W, strain NOP16, hits give low values
# [77] = locus YGR229C, strain SMI1, hits give low values
# [78] = locus YMR263W, strain SAP30, hits give low values
# [79] = locus YNL175C, strain NOP13, hits give low values
# [80] = locus YNL197C, strain WHI3, hits give low values
# [81] = locus YNL224C, strain SQS1, hits give low values
# [82] = locus YOR083W, strain WHI5 (second series), hits give low values
compound,measurement,setting,value
O=C1Nc2ccccc2/C1=C\c1cccc2ccccc12,normalized growth,[1],0.97
same,normalized growth,[2],0.955
same,normalized growth,[3],0.971
same,normalized growth,[4],0.97
same,normalized growth,[5],0.977
same,normalized growth,[6],0.963
same,normalized growth,[7],0.972
same,normalized growth,[8],0.985
same,normalized growth,[9],0.969
same,normalized growth,[10],0.965
same,normalized growth,[11],0.815
same,normalized growth,[12],0.976
same,normalized growth,[13],0.982
same,normalized growth,[14],0.96
same,normalized growth,[15],0.773
same,normalized growth,[16],0.777
same,normalized growth,[17],0.809
same,normalized growth,[18],0.98
same,normalized growth,[19],0.964
same,normalized growth,[20],0.972
same,normalized growth,[21],0.904
same,normalized growth,[22],0.972
same,normalized growth,[23],0.792
same,normalized growth,[24],0.807
same,normalized growth,[25],0.708
same,normalized growth,[26],0.663 (active)
same,normalized growth,[27],0.73
same,normalized growth,[28],0.741
same,normalized growth,[29],0.668
same,normalized growth,[30],0.968
same,normalized growth,[31],0.718
same,normalized growth,[32],0.914
same,normalized growth,[33],0.796
same,normalized growth,[34],0.966
same,normalized growth,[35],0.738
same,normalized growth,[36],0.798
same,normalized growth,[37],0.886
same,normalized growth,[38],0.855
same,normalized growth,[39],0.816
same,normalized growth,[40],0.968
same,normalized growth,[41],0.857
same,normalized growth,[42],0.667 (active)
same,normalized growth,[43],0.803
same,normalized growth,[44],0.727
same,normalized growth,[45],0.803
same,normalized growth,[46],0.957
same,normalized growth,[47],0.862
same,normalized growth,[48],0.963
same,normalized growth,[49],0.964
same,normalized growth,[50],0.784
same,normalized growth,[51],0.96
same,normalized growth,[52],0.784
same,normalized growth,[53],0.958
same,normalized growth,[54],0.971
same,normalized growth,[55],0.752
same,normalized growth,[56],0.973
same,normalized growth,[57],0.808
same,normalized growth,[58],0.867
same,normalized growth,[59],0.885
same,normalized growth,[60],0.807
same,normalized growth,[61],0.966
same,normalized growth,[62],0.738
same,normalized growth,[63],0.78
same,normalized growth,[64],0.699
same,normalized growth,[65],0.967
same,normalized growth,[66],0.694 (active)
same,normalized growth,[67],0.972
same,normalized growth,[68],0.959
same,normalized growth,[69],0.949
same,normalized growth,[70],0.953
same,normalized growth,[71],0.965
Cc1ccc(OCC(O)C(C)NC(C)C)c2c1CCC2 (configuration not stated),normalized growth,[72],0.989
same,normalized growth,[73],0.993
same,normalized growth,[74],1.01
same,normalized growth,[75],0.961
same,normalized growth,[76],0.977
same,normalized growth,"locus YGR078C, strain PAC10, hits give low values",0.982
same,normalized growth,[77],1.01
same,normalized growth,[78],1
same,normalized growth,"locus YNL128W, strain TEP1, hits give low values",0.985
same,normalized growth,"locus YNL153C, strain GIM3, hits give low values",1
same,normalized growth,[79],0.982
same,normalized growth,[80],0.972
same,normalized growth,[81],1
same,normalized growth,[82],1
same,normalized growth,"locus YPL055C, strain LGE1, hits give low values",1
O=C(NC(=S)NNc1ncc(C(F)(F)F)cc1Cl)c1cccs1,normalized growth,[1],0.665 (active)
same,normalized growth,[2],0.764 (active)
same,normalized growth,[3],0.604 (active)
same,normalized growth,[4],0.537 (active)
same,normalized growth,[5],0.692 (active)
same,normalized growth,[6],0.727 (active)
same,normalized growth,[7],0.537 (active)
same,normalized growth,[8],0.576 (active)
same,normalized growth,[9],0.726 (active)
same,normalized growth,[10],0.588 (active)
same,normalized growth,[11],0.218 (active)
same,normalized growth,[12],0.581 (active)
same,normalized growth,[13],0.492 (active)
same,normalized growth,[14],0.527 (active)
same,normalized growth,[15],0.31 (active)
same,normalized growth,[16],0.17 (active)
same,normalized growth,[17],0.37 (active)
same,normalized growth,[18],0.51 (active)
same,normalized growth,[19],0.59 (active)
same,normalized growth,[20],0.738 (active)
same,normalized growth,[21],0.384 (active)
same,normalized growth,[22],0.482 (active)
same,normalized growth,[23],0.28 (active)
same,normalized growth,[24],0.171 (active)
same,normalized growth,[25],0.163 (active)
same,normalized growth,[26],0.287 (active)
same,normalized growth,[27],0.294 (active)
same,normalized growth,[28],0.296 (active)
same,normalized growth,[29],0.244 (active)
same,normalized growth,[30],0.609 (active)
same,normalized growth,[31],0.244 (active)
same,normalized growth,[32],0.328 (active)
same,normalized growth,[33],0.198 (active)
same,normalized growth,[34],0.624 (active)
same,normalized growth,[35],0.15 (active)
same,normalized growth,[36],0.237 (active)
same,normalized growth,[37],0.256 (active)
same,normalized growth,[38],0.17 (active)
same,normalized growth,[39],0.242 (active)
same,normalized growth,[40],0.629 (active)
same,normalized growth,[41],0.234 (active)
same,normalized growth,[42],0.252 (active)
same,normalized growth,[43],0.251 (active)
same,normalized growth,[44],0.123 (active)
same,normalized growth,[45],0.247 (active)
same,normalized growth,[46],0.549 (active)
same,normalized growth,[47],0.23 (active)
same,normalized growth,[48],0.413 (active)
same,normalized growth,[49],0.714 (active)
same,normalized growth,[50],0.211 (active)
same,normalized growth,[51],0.533 (active)
same,normalized growth,[52],0.195 (active)
same,normalized growth,[53],0.6 (active)
same,normalized growth,[54],0.559 (active)
same,normalized growth,[55],0.146 (active)
same,normalized growth,[56],0.585 (active)
same,normalized growth,[57],0.276 (active)
same,normalized growth,[58],0.242 (active)
same,normalized growth,[59],0.237 (active)
same,normalized growth,[60],0.256 (active)
same,normalized growth,[61],0.727 (active)
same,normalized growth,[62],0.441 (active)
same,normalized growth,[63],0.283 (active)
same,normalized growth,[64],0.315 (active)
same,normalized growth,[65],0.736 (active)
same,normalized growth,[66],0.367 (active)
same,normalized growth,[67],0.745 (active)
same,normalized growth,[68],0.472 (active)
same,normalized growth,[69],0.453 (active)
same,normalized growth,[70],0.492 (active)
same,normalized growth,[71],0.524 (active)
NCCS(=O)O,normalized growth,"locus YAL013W, strain DEP1, hits give low values",1.01
same,normalized growth,[72],0.998
same,normalized growth,[73],1.01
same,normalized growth,[74],1
same,normalized growth,[75],1.02
same,normalized growth,[76],1
same,normalized growth,[77],1
same,normalized growth,"locus YJR075W, strain HOC1, hits give low values",1.01
same,normalized growth,[78],1.01
same,normalized growth,"locus YMR307W, strain GAS1, hits give low values",1.01
same,normalized growth,[79],1
same,normalized growth,[80],1
same,normalized growth,[81],0.991
same,normalized growth,[82],1.03
same,normalized growth,"locus YPL241C, strain CIN2, hits give low values",1
